In PubChem BioAssay (NCI):
This is part of a sample that, as a whole, favours compounds with a hit. Of some 83,000 tested, about 20% had one in any assay.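 Activity criterion: percent growth below 10, measured after cells in 96-well plates were exposed to a single compound concentration for 48 hours.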 Calls of active or inactive are those of the source.

Tested on: HL-60(TB) leukemia
Assay: NCI-60 one-dose screen, 48 h (100 = growth as untreated, 0 = no growth, -100 = all killed)
Conditions: 10 µM unless noted

Row | SMILES | growth
1 | CC(=O)O[C@H]1[C@H](CC#CC#CC[C@@H]2C[C@]3(C)[C@H]4CC=C5[C@H]6[C@@H](C)[C@H](C)CC[C@]6(C(=O)NCCCCCCCCN)CC[C@@]5(C)[C@]4(C)CC[C@H]3C(C)(C)[C@H]2OC(C)=O)C[C@]2(C)[C@H]3CC=C4[C@H]5[C@@H](C)[C@H](C)CC[C@]5(C(=O)NCCCCCCCCN)CC[C@@]4(C)[C@]3(C)CC[C@H]2C1(C)C | 104% (inactive)
2 | COS(=O)(=O)CCN(CCOS(C)(=O)=O)S(C)(=O)=O | 82.9% (inactive)
3 | CCC(C)NCc1ccccc1 (configuration not stated) | 94.6% (inactive)
4 | O=C1CSC(c2ccccc2Cl)N1c1nnc(-c2ccncc2)o1 (configuration not stated) | 95.2% (inactive)
5 | CC(C)(C)OC(=O)N1CCc2c(sc3ncnc(N/N=C/c4ccc(Br)cc4)c23)C1 | 83.1% (inactive)
6 | COC(=O)CCC1=C(C)/C(=C/c2[nH]c(-c3ccc[nH]3)cc2OC)N=C1C | -23.3% (active)
7 | O=C(CSc1nnc(-c2cc(-c3ccccc3)nc3ccccc23)o1)c1ccc(Br)cc1 | 99.4% (inactive)
8 | O=P([O-])(O)OP(=O)([O-])O.[NH-][C@H]1CCCC[C@@H]1[NH-].[OH-].[OH-].[Pt+4] | 111% (inactive)
9 | CN1CCCC1=Nc1ccccc1 | 93.3% (inactive)
10 | [Cu+].[NH-][C@H]1C[N-]C(=O)[C@H]([C@H]2CCN=C(N)N2)[N-]C(=O)/C(=C\NC(N)=O)[N-]C(=O)[C@H](CNC(=O)C[C@@H](N)CCCN)[N-]C(=O)[C@H](CO)[N-]C1=O | 104% (inactive)
11 | O=C(/C=C/c1cccc(B(O)O)c1)c1cccc(B(O)O)c1 | -13.8% (active)
12 | O=C1c2cccc3cccc(c23)C(=O)N1CCCCCN1CCN(CCCCCOc2ccc(-c3nc4ccc(N5CCOCC5)cc4[nH]3)cc2)CC1 | 3.01% (active)
13 | COc1cc(CCCO)c(OC)c(OC)c1OC | 98.4% (inactive)
14 | COc1ccc(NC(=O)c2ccc(Nc3ncnc4[nH]c(C)c(C)c34)cc2)cc1 | 89.1% (inactive)
15 | COc1cccc(-c2nn(-c3ccccc3)cc2-c2ccnc(NCCCNC(=O)c3cccc(C(F)(F)F)c3)c2)c1 | 7.43% (active)
16 | Nc1c(C(=O)Nc2ccnc3ccccc23)sc2nc3c(cc12)CN(Cc1ccccc1)CC3 | 32.7% (inactive)
17 | O=C1CCCCC=C1C[N+](=O)[O-] | 0.0104% (active)
18 | O=C(c1ccccc1)C(Nc1ccccc1)c1ccccc1 (configuration not stated) | 84% (inactive)
19 | CCN(CCNc1ccc(C)c2sc3cc(Cl)ccc3c(=O)c12)CC(C)(C)O | 81.4% (inactive)

Row | SMILES | growth
20 | COc1cc(/C=C/C(=O)CC(=O)/C=C/c2ccc(OC(=O)C3C4CC5CC(C4)CC3C5)c(OC)c2)ccc1OC(=O)C1C2CC3CC(C2)CC1C3 (configuration not stated) | 94% (inactive)
21 | CCOC(=O)C/C(C)=N\O | 94.5% (inactive)
22 | CCOC(=O)c1ccc(-c2ccc3cc(OC)ccc3c2)nc1C | 91.2% (inactive)
23 | COc1ccc(/C=C2\SC(=O)N(CN3CCN(c4cc5c(cc4F)c(=O)c(C(=O)O)cn5C4CC4)CC3)C2=O)cc1 | 109% (inactive)
24 | C=CC1CN2CCC1CC2C(O)c1ccnc2ccc(OC)cc12 (configuration not stated) | 103% (inactive)
25 | O=C(/C=C/c1ccccc1)CC(c1ccccc1)N1CCOCC1 (configuration not stated) | 70.7% (inactive)
26 | Cc1cc(Cl)cc(Cc2cc(Cl)cc(C)c2O)c1O | -27.9% (active)
27 | COP(=O)(OC)c1nnn(-c2cccc([N+](=O)[O-])c2)c1C | 99.8% (inactive)
28 | O=C(Nc1cccc(Br)c1)c1cc(=O)[nH]c2ccccc12 | 108% (inactive)
29 | N#Cc1c(Nc2cccc(Cl)c2)sc(C(=O)c2cc3cc(Cl)ccc3o2)c1N | 92.9% (inactive)
30 | Cc1cc2nc(CN)[nH]c2cc1C | 96.6% (inactive)
31 | Clc1ccccc1Nc1ccc2nnc(-c3ccncc3)n2n1 | 75.8% (inactive)
32 | Cc1ccc(NC(=O)NC2CCCCC2)cc1 | 63.1% (inactive)
33 | Cc1c(C(N)=O)sc2nc(C)n(/N=c3\scc(-c4ccccc4)n3Cc3ccccc3)c(=O)c12 | -35.8% (active)
34 | CCCCC1=C(Br)C(=O)c2ncccc2C1=O | 83.3% (inactive)
35 | Cc1[nH]c(-c2ccc3cc[nH]c3c2)c2c1C(=O)CCCC2 | 20.5% (inactive)
36 | CCOC(=O)CNC(=O)Sc1ccc(C(C)(C)C)cc1 | 64.4% (inactive)
37 | C[C@H](C(=O)N(CCc1ccc(Cl)c(Cl)c1)Cc1cncs1)[C@@H]1CC[C@H](C[C@H](C)n2cc(CN3CCC(c4ccc(Cl)cc4)CC3)nn2)O1 | -71.2% (active)
